Measurements: PubChem BioAssay
Activity calls are given as the source filed them.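 The calls were made as follows: active = at least 20% inhibition of 6-phosphogluconate dehydrogenase activity; inactive = the rest.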

What follows are compounds tested against 6-phosphogluconate dehydrogenase, decarboxylating (Homo sapiens) (UniProt P52209) (assay: inhibition of human phosphogluconate dehydrogenase – biochemical, recombinant enzyme, NADPH absorbance, primary screen (AID 1159550)). Details: recombinant 6PGD, NADPH absorbance 341 nm; at 10 µM; active compounds read high.
6-phosphogluconate dehydrogenase, decarboxylating (Homo sapiens), sequence (P52209 whole entry, looked up): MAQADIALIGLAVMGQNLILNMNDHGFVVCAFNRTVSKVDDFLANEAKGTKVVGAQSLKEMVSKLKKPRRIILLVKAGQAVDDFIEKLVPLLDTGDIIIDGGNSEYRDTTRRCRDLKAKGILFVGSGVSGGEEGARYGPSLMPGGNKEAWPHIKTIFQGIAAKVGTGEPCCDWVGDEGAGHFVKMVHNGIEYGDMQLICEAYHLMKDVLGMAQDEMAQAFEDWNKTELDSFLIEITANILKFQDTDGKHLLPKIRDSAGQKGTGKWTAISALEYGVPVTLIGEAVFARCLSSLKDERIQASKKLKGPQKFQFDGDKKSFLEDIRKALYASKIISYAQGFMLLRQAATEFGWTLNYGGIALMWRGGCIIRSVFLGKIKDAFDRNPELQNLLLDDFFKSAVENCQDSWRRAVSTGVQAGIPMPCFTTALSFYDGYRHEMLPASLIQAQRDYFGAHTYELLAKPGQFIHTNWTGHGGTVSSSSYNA

Row | SMILES | inhibition
1 | CC(=O)OC1CCC2(C)C(CCC3C2CC(=O)C2(C)C3CC3OC4(CCC(C)CO4)C(C)C32)C1 (stereo unspecified) | 5.72% (inactive)
2 | CC(=O)Oc1cc2c(c(C)c1OC(C)=O)CC=C1[C@@]2(C)CC[C@@]2(C)[C@@H]3C[C@](C)(C(=O)O)CC[C@]3(C)CC[C@]12C | 0.972% (inactive)
3 | CC(CCC(=O)O)C1CCC2C3CCC4CCCCC4(C)C3CCC12C (stereo unspecified) | 14% (inactive)
4 | CNC(C)[C@@H]1CC[C@@H](N)[C@@H](OC2C(O)[C@@H](OC3OC[C@](C)(O)C(NC)[C@H]3O)[C@H](N)C[C@@H]2N)O1 (stereo partly specified) | 1.04% (inactive)
5 | CC1OC(OC2C(O)COC(OC3C(C)OC(OC4C(OC(=O)C56CCC(C)(C)CC5C5=CCC7C8(C)CCC(OC9OC(CO)C(O)C(O)C9O)C(C)(C)C8CCC7(C)C5(C)CC6O)OCC(O)C4O)C(O)C3O)C2O)C(O)C(O)C1O (stereo unspecified) | -33.1% (inactive)
6 | C[C@H](N)CO | -0.518% (inactive)
